Experimental findings from PubChem BioAssay (NCI) are described below.

The panel holds about 83,000 compounds, 20% with a hit somewhere; the sample as a whole holds those more often.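 Growth was measured after 48 h exposure to one concentration of compound in 96-well plates. Values under 10 count as active.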 Values without a mark were called inactive. The source made the active and inactive calls.

The experiment relates to BT-549 breast. Kind of experiment: NCI-60 one-dose screen, 48 h (100 = growth as untreated, 0 = no growth, -100 = all killed). To be noted: 10 µM. How it is done: Growth inhibition of the BT-549 human tumor cell line is measured as a screen for anti-cancer activity. Cells are grown in 96 well plates and exposed to the test compound for 48 hours. Compounds are tested at a single concentration, which is 10^-5 M for most compounds. The reported endpoint is percent growth (GI% or GIPRCNT), where numbers from 0 - 100% represent growth inhibition, and numbers from -100% - 0 represent cell death. For example, a value of 40 represents 60% growth inhibition. A value of 0 means no net growth occurred over the course of the experiment. A value of -40 indicates 40% of cells at the beginning of the experiment died by the end of the experiment. A value of -100 means all cells are dead at the end of the experiment.
NCI-60 Human Tumor Cell Lines Screen was performed using the standard one-dose NCI protocol, which is described in more detail at https://dtp.cancer.gov/discovery_development/nci-60/default.htm.
Compounds with GIPRCNT values below 10 were considered active. Activity score was based on GIPRCNT using the following formula: […]
Score is 0 for GIPRCNT values of 100 or above, 50 for GIPRCNT values of 0, and 100 for GIPRCNT values of -100.
With `COc1ccc(-c2nn(-c3cccc(Cl)c3)cc2-c2c(C#N)c(=O)n3[nH]c(-c4ccc(C)cc4)nc3c2C#N)cc1`, the growth was 43.4%.

Turning to `OCC1OC(n2ccc3c(NO)ncnc32)C(O)C1O` (stereo not given), the growth was -31.5% (active).

Take `COc1cc(-c2nn(-c3cccc(NC(=O)CCN4CCN(c5ccccc5)CC4)c3)cc2-c2ccncc2)ccc1Cl`: the growth is 12.6%.

On to `N#Cc1c(-c2ccc(Cl)cc2)cc(-c2cc(O)ccc2O)nc1N`, for which the growth is 22.6%.

Turning to `COc1ccc2c(c1)C(=O)/C(=C/c1ncc([N+](=O)[O-])n1C)O2`, the growth was -18.7% (active).

Consider `O=C1c2ccccc2C(=O)c2c1ccc1c(=O)n(-c3ccccc3C(F)(F)F)nnc21`, for which the growth was 52.8%.

As for `COc1ccc(-c2nc(-c3nc4ccc(C)cc4[nH]3)cc3c2[nH]c2ccccc23)cc1`, the growth is 71.7%.

In the case of `CCN(CC)CCCC(C)Nc1c2ccc(Cl)cc2nc2ccc(OC)cc12` (stereo not given), the growth was 56.2%.

For the compound `NC(=O)c1cccc(-n2ccc3cc(NC(=O)Nc4ccc(Cl)c(C(F)(F)F)c4)ccc32)n1`, the growth was 69.8%.

For `Cc1noc(C)c1CSc1ccccc1C(=O)N1CCN(c2cccc(C(F)(F)F)c2)CC1`, the growth was 61%.

Consider `Nc1ccc(CC[C@H]2CCC/C=C/[C@@H]3C[C@H](O)C[C@H]3[C@H](O)/C=C/C(=O)O2)cc1`, for which the growth is 11.6%.

Consider `C=C/C(C)=C/C[C@]1(C)[C@H](C)[C@@H](OC(=O)CCC)[C@H](O)[C@@]23C(=C[C@H](OC)C[C@@H]12)[C@@H](OC(=O)CCC)O[C@H]3OC(C)=O`, for which the growth is -48.3% (active).

As to `COc1cccc(-c2nc3sccn3c2-c2cccc(S(C)(=O)=O)c2)c1`, the growth is 103%.

For the compound `COc1ccc(-c2nn(-c3cccc(Cl)c3)cc2-c2cc(-c3ccccc3)[nH]c(=O)c2C#N)cc1`, the growth is 3.07% (active).

As for `Cc1cc(SCc2ccccc2)nc(N)n1`, the growth was 89.3%.

Regarding `Nc1nc(N)c(N)c(Nc2ccc(CCO)cc2)n1`, the growth is 99.9%.

Regarding `CC(C)(C)OC(=O)N1CCc2c(sc3ncnc(N/N=C/c4ccc(Br)cc4)c23)C1`, the growth is 74.9%.

Turning to `COc1ccc(/C(C#N)=C/c2cccc(OC)c2OC)cc1`, the growth was 78.1%.

On to `CC[C@@H]1NC(=O)[C@H]([C@H](O)[C@H](C)C/C=C/c2ccc(CN3C(=O)CCCC3=O)cc2)N(C)C(=O)[C@H](C(C)C)N(C)C(=O)[C@H](CC(C)C)N(C)C(=O)[C@H](CC(C)C)N(C)C(=O)[C@@H](C)NC(=O)[C@H](C)NC(=O)[C@H](CC(C)C)N(C)C(=O)[C@H](C(C)C)NC(=O)[C@H](CC(C)C)N(C)C(=O)CN(C)C1=O`, for which the growth was 8.44% (active).

`Cc1cc(Br)nnc1Br`: the growth is 96.8%.

For `CC(C)[N+]1(C)C2CC[C@@H]1CC(OC(=O)C(CO)c1ccccc1)C2` (stereo not given in full), the growth is 106%.

For `O=S(=O)(Oc1ccc(-c2ccc3sccc3c2)cc1)c1ccc(F)cc1`, the growth was 102%.

Take `COc1cc(C(=O)/C=C/c2c[nH]c3ccccc23)cc(OC)c1OC`: the growth is -9.31% (active).

Regarding `Nc1cc(-c2ccc(Cl)cc2)nn1-c1nc2ccccc2nc1Cc1ccccc1`, the growth was 90.5%.

On to `NC1=NC(c2ccc(Cl)cc2)C2=C(N1)/C(=C/c1ccc(Cl)cc1)CCC2` (stereo not given), for which the growth is 79%.

For the compound `COc1ccc(/C=C2\CCCC3=C2N=C2SC(C)=CN2C3c2ccc(OC)cc2)cc1` (stereo not given), the growth is 105%.

For `O=C1/C=C/[C@@H](O)[C@@H]2C[C@@H](O)C[C@H]2/C=C/CCC[C@@H](C(F)(F)F)O1`, the growth was 123%.

Regarding `C=CCn1c(SCC(=O)Nc2ccc(C(=O)/C=C/c3ccc(OC)cc3)cc2)nnc1-c1ccc(OC)c(OC)c1`, the growth was 75.8%.

Take `CCn1cc(CNc2ccc(C(=O)Nc3ccc4ccccc4c3)cc2)c(C)n1`: the growth is 9.81% (active).

As to `OC(CNc1ccnc2cc(Cl)ccc12)CNC1CCCCC1` (stereo not given), the growth was 70%.

Turning to `CCOC(=O)c1cc(C(=O)c2cc(OC)c(OC)c(OC)c2)n2ncc3ccccc3c12`, the growth was 70.5%.

As to `Nc1cc(Br)c(-c2nn3c(CCC(=O)c4nc5ccccc5[nH]4)nnc3s2)c(Br)c1`, the growth is 105%.

`COc1ccc2nc3cc(Cl)ccc3c(NCCCNCCO)c2c1`: the growth was 5.74% (active).

Regarding `S=c1cnc2ccccc2[nH]1`, the growth is 103%.

Regarding `O=c1cn[nH]c2ccc(Br)cc12`, the growth is 105%.

Regarding `COc1ccc(Cl)cc1Nc1nc(C(F)(F)F)ccc1C(=O)N/N=C/c1ccc(Cl)cc1`, the growth was 36.9%.

For `CCn1c(SC/C(=N/O)c2ccccc2)nnc1-c1ccccc1`, the growth was 115%.

As to `O=C1NC(=O)c2c(CCCSc3nc4ccccc4c(=O)n3CCc3ccccc3)cccc21`, the growth is 92.6%.

For the compound `c1ccc(CSc2ncccc2-c2nnc(SCCN3CCOCC3)o2)cc1`, the growth is 112%.

In the case of `COc1cc2cc(Oc3ccc(NC(=O)Nc4ccc(Cl)c(C(F)(F)F)c4)cc3)c(C)nc2cc1OC`, the growth was -38.7% (active).
